Measurements: PubChem BioAssay (EPA / NIEHS)
Inconclusive results are not listed. The source made the active and inactive calls. The calls were made as follows, unless noted: active = hit-call score of the fitted dose curve at least 0.9, where 1 is the maximum; inactive = score below 0.9.

What was measured:
[1] = biological target: T1, Thyroid hormone receptor alpha (Rattus norvegicus) + Thyroid hormone receptor beta (Rattus norvegicus) (UniProt P18113+P63059); test: TOX21_TR_LUC_GH3_Antagonist_Followup: Tox21 GH3 Thyroid Hormone Receptor Antagonism Luciferase Follow-Up Assay (AID 2283942; active = hit-call score of the fitted dose curve at least 0.9, where 1 is the maximum)
Outline: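 Luminescence read-out (ONE-Glo, 30 min at room temperature) in GH3 reporter cells challenged with 1.0 nM T3 final. Compounds ran at 92 uM to 5nM over 15 concentrations for 24 h; DMSO served as negative control and baseline.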

THRB (gene 7068) [2] = biological target: THRB (gene 7068) (UniProt P10828); test: TOX21_TRB_BLA_Antagonist_Followup_ratio: Tox21 Thyroid Hormone Receptor beta Antagonism Beta-lactamase (BLA) Follow-Up Assay, Ratio (AID 2283958; active = hit-call score of the fitted dose curve at least 0.9, where 1 is the maximum)
Outline: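 Cells were plated and allowed to attach for 5 h, then dosed with compounds in DMSO at 11 concentrations for 18 h at 37C. Beta-lactamase reporter activity was measured via CCF4-AM FRET as the 460:530 nm ratio.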

[3] = TOX21_TRB_BLA_Antagonist_Followup_viability: Viability Assessment in the Tox21 Thyroid Hormone Receptor beta Antagonism Beta-lactamase (BLA) Follow-Up Assay (AID 2283961; active = hit-call score of the fitted dose curve at least 0.9, where 1 is the maximum)
Outline: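 ATP-based CellTiter-Glo luminescence (30 min, room temperature) run in the same wells as the TRβ-bla readout. Cells: GeneBLAzer HEK293T expressing GAL4-TRβ LBD, exposed 18 h at 37C to compounds at 11 concentrations in triplicate, stripped-serum medium.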

THRB (gene 7068) [4] = biological target: THRB (gene 7068) (UniProt P10828); test: TOX21_TRB_COA_Antagonist_Followup_ratio: Tox21 Thyroid Hormone Receptor beta Antagonism through Coactivator Recruitment Follow-Up Assay, Ratio (AID 2283967; active = hit-call score of the fitted dose curve at least 0.9, where 1 is the maximum)
Outline: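 GST-TRb LBD 5.0 nM + 0.10% BSA, compound added; fluorescein-SRC-2 peptide 200 nM, Tb-anti-GST Ab 2 nM. TR-FRET, ex 340 / em 520:495 ratio. Norm: DMSO 0%, T3 100%.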

[5] = CCTE_Harrill_HTTr_Viability_DMEM_6hr: (Pilot) CCTE's 6-hour Cell Viability Assessment for the High-Throughput Transcriptomics (HTTr) Platform, in MCF-7 cells cultured in DMEM + 10% fetal bovine serum, Harrill Lab (AID 2283973)
Outline: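 Propidium iodide uptake imaged by high-content analysis after six hours of chemical treatment in an eight-concentration series. Cells: MCF-7 grown in DMEM with 10% fetal bovine serum; DMSO as baseline.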

[6] = CCTE_Harrill_HTTr_Viability_DMEM_12hr: (Pilot) CCTE's 12-hour Cell Viability Assessment for the High-Throughput Transcriptomics (HTTr) Platform, in MCF-7 cells cultured in DMEM + 10% fetal bovine serum, Harrill Lab (AID 2283974)
Outline: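 Propidium iodide dye exclusion imaged by high-content microscopy after 12 h chemical exposure (eight concentrations) of MCF-7 cells grown in DMEM plus 10% FBS; values fitted in both directions relative to DMSO.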

[7] = CCTE_Harrill_HTTr_Viability_DMEM_24hr: (Pilot) CCTE's 24-hour Cell Viability Assessment for the High-Throughput Transcriptomics (HTTr) Platform, in MCF-7 cells cultured in DMEM + 10% fetal bovine serum, Harrill Lab (AID 2283975)
Outline: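 Pilot study: propidium iodide dye exclusion, imaged by high content microscopy, after 24 h compound exposure (eight concentrations) in MCF-7 cultured in DMEM + 10% fetal bovine serum; DMSO served as negative control and baseline.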

[8] = CCTE_Harrill_HTTr_Viability_PRF_DMEM_6hr: (Pilot) CCTE's 6-hour Cell Viability Assessment for the High-Throughput Transcriptomics (HTTr) Platform, in MCF-7 cells cultured phenol red-free DMEM + 10% charcoal-stripped fetal bovine serum, Harrill Lab (AID 2283976)
Outline: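 Membrane integrity by high-content imaging of propidium iodide uptake, six hours after dosing with eight concentrations. Cells: MCF-7 grown in phenol red-free DMEM plus 10% charcoal-stripped serum; DMSO serves as baseline for bidirectional fits.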

[9] = CCTE_Harrill_HTTr_Viability_PRF_DMEM_12hr: (Pilot) CCTE's 12-hour Cell Viability Assessment for the High-Throughput Transcriptomics (HTTr) Platform, in MCF-7 cells cultured in phenol red-free DMEM + 10% charcoal-stripped fetal bovine serum, Harrill Lab (AID 2283977)
Outline: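 Membrane integrity was scored via propidium iodide dye exclusion imaging, fitted in both directions relative to DMSO. Compounds ran as eight-point dilutions for 12 hours on MCF-7 grown in phenol red-free DMEM plus 10% charcoal-stripped serum.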

[10] = TOX21_TR_RXR_BLA_Antagonist_Followup_viability: Viability Assessment in the Tox21 Thyroid Hormone Receptor beta Retinoid X Receptor alpha (RXRa) Antagonism Beta-lactamase (BLA) Follow-Up Assay (AID 2283979; active = hit-call score of the fitted dose curve at least 0.9, where 1 is the maximum)
Outline: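 RXRa-bla HEK293T cells (2,500/well, phenol red-free DMEM, 2% charcoal-stripped FBS) were attached 5 h, then exposed to compounds at 11 concentrations in triplicate for 16 h at 37C. Viability measured by CellTiter-Glo ATP luminescence, bidirectional fitting versus DMSO.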

[11] = CCTE_Harrill_HTTr_Viability_PRF_DMEM_24hr: (Pilot) CCTE's 24-hour Cell Viability Assessment for the High-Throughput Transcriptomics (HTTr) Platform, in MCF-7 cells cultured in phenol red-free DMEM + 10% charcoal-stripped fetal bovine serum, Harrill Lab (AID 2283980)
Outline: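 Propidium iodide exclusion imaged at 24 h after dosing scores viability; cells were MCF-7 grown in phenol red-free DMEM plus 10% charcoal-stripped serum, tested in eight concentrations, fitted in both directions against DMSO.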

[12] = CCTE_Harrill_HTTr_Apoptosis_DMEM_6hr: (Pilot) CCTE's 6-hour Apoptosis Assessment for the High-Throughput Transcriptomics (HTTr) Platform, in MCF-7 cells cultured in DMEM + 10% fetal bovine serum, Harrill Lab (AID 2283981)
Outline: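 MCF-7 cells grown in DMEM + 10% FBS were exposed for 6 hours to an eight-point dilution series. CellEvent Caspase 3/7 Green signal was imaged; activity fitted bidirectionally against DMSO.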

[13] = CCTE_Harrill_HTTr_Apoptosis_DMEM_12hr: (Pilot) CCTE's 12-hour Apoptosis Assessment for the High-Throughput Transcriptomics (HTTr) Platform, in MCF-7 cells cultured in DMEM + 10% fetal bovine serum, Harrill Lab (AID 2283982)
Outline: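 Caspase-3/7 activity was measured by high-content imaging (CellEvent Caspase 3/7 Green) after a 12-hour exposure of MCF-7 cells grown in DMEM with 10% FBS. Eight-point concentration series, fitted bidirectionally against vehicle.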

[14] = CCTE_Harrill_HTTr_Apoptosis_DMEM_24hr: (Pilot) CCTE's 24-hour Apoptosis Assessment for the High-Throughput Transcriptomics (HTTr) Platform, in MCF-7 cells cultured in DMEM + 10% fetal bovine serum, Harrill Lab (AID 2283983)
Outline: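 Caspase-3/7 activity read by high-content imaging (CellEvent Green reagent) 24 h after dosing. MCF-7 cells grown in DMEM with 10% FBS received an eight-point concentration series; fits were bidirectional versus DMSO.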

[15] = TOX21_PR_BLA_Followup_Antagonist_viability: Viability Assessment in the Tox21 HEK293 Progesterone Receptor (PR) Antagonism Beta-lactamase Follow-Up Assay (AID 2283936; active = hit-call score of the fitted dose curve at least 0.9, where 1 is the maximum;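 also: cells exposed to compound with R5020 agonist for 16 h; hits lower the luminescence signal meaning cytotoxicity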)
Outline: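 PR-UAS-bla HEK293T cells in medium with 2% charcoal-stripped FBS were treated with compounds plus R5020 for 16 hr at 37C. After the beta-lactamase read, CellTiter-Glo was added to the same wells and luminescence read after 30 min at room temperature.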

PGR (gene 5241) = PGR (gene 5241) (UniProt P06401); test: TOX21_PR_LUC_Followup_Antagonist: Tox21 HEK293 Progesterone Receptor (PR) Antagonism Luciferase Follow-Up Assay (AID 2283938; active = hit-call score of the fitted dose curve at least 0.9, where 1 is the maximum;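 also: curve fitted upward as signal gain over DMSO baseline despite antagonist label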)
Outline: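 Luminescence from ONE-Glo was measured 30 min after reagent addition, following 16 h exposure of HEK293-PR-A-luc cells (3,000/well, plated 5 h earlier) to DMSO-dissolved compounds at 37C; DMSO served as baseline.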

[16] = biological target: T1, Thyroid hormone receptor alpha (Rattus norvegicus) + Thyroid hormone receptor beta (Rattus norvegicus); test: TOX21_TR_LUC_GH3_Agonist_Followup: Tox21 GH3 Thyroid Hormone Receptor Agonism Luciferase Follow-Up Assay (AID 2283939; active = hit-call score of the fitted dose curve at least 0.9, where 1 is the maximum)
Outline: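 Agonist-mode confirmatory run: 15 concentrations (5 nM to 92 uM final) on GH3 rat pituitary cells, 24 h at 37C/5% CO2, T3 as positive control. Luminescence read with ONE-Glo after 30 min.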

THRA (gene 7067) = THRA (gene 7067) (UniProt P10827); test: TOX21_TRA_COA_Agonist_Followup_ratio: Tox21 Thyroid Hormone Receptor alpha Agonism through Coactivator Recruitment Follow-Up Assay, Ratio (AID 2283948)
Outline: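 Cell-free TR-FRET coactivator recruitment: GST-tagged TRα LBD (2.5 nM) with 0.10% BSA was incubated with compound, then fluorescein-SRC-2 peptide (200 nM) and Tb-anti-GST antibody (2 nM) added. 520:495 nm ratio normalized to DMSO (0%) and T3 (100%).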

THRB (gene 7068) [17] = biological target: THRB (gene 7068) (UniProt P10828); test: TOX21_TRB_COA_Agonist_Followup_ratio: Tox21 Thyroid Hormone Receptor beta Agonism through Coactivator Recruitment Follow-Up Assay, Ratio (AID 2283963)
Outline: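 Cell-free TR-FRET coactivator recruitment: GST-tagged TRβ LBD (5.0 nM) with 0.10% BSA incubated with compound, then fluorescein-SRC-2 peptide (200 nM) and Tb-anti-GST antibody (2 nM) added. 520:495 nm ratio normalized to DMSO (0%) and T3 (100%).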

[18] = biological target: Retinoic acid receptor RXR-alpha (Homo sapiens) (UniProt P19793); test: TOX21_TR_RXR_BLA_Agonist_Followup_ratio: Tox21 Thyroid Hormone Receptor beta Retinoid X Receptor alpha (RXRa) Agonism Beta-lactamase (BLA) Follow-Up Assay, Ratio (AID 2283968; active = hit-call score of the fitted dose curve at least 0.9, where 1 is the maximum)
Outline: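 Cells were first allowed to attach for 5 h, after which compounds in DMSO were pinned at 11 concentrations and incubated 16 h at 37C. LiveBLAzer CCF4-AM substrate was then added for 2 h at room temperature before reading 460 and 530 nm fluorescence.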

Measured: AC50

Sequence of THRB (gene 7068) (P10828 whole entry, looked up, the tested form may be a part): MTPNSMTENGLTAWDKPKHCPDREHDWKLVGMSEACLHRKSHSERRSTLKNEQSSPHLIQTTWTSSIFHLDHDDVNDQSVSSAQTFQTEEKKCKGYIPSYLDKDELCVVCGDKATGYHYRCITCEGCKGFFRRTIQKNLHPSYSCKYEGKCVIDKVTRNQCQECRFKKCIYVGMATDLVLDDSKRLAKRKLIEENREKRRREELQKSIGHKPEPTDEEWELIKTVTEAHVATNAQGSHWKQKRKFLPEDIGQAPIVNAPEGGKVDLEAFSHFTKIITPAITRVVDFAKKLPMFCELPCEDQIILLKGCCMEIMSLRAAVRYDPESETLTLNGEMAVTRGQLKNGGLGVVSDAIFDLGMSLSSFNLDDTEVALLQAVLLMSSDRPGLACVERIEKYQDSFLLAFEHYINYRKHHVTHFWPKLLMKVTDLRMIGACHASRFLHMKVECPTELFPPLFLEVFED
Sequence of PGR (gene 5241) (P06401 whole entry, looked up): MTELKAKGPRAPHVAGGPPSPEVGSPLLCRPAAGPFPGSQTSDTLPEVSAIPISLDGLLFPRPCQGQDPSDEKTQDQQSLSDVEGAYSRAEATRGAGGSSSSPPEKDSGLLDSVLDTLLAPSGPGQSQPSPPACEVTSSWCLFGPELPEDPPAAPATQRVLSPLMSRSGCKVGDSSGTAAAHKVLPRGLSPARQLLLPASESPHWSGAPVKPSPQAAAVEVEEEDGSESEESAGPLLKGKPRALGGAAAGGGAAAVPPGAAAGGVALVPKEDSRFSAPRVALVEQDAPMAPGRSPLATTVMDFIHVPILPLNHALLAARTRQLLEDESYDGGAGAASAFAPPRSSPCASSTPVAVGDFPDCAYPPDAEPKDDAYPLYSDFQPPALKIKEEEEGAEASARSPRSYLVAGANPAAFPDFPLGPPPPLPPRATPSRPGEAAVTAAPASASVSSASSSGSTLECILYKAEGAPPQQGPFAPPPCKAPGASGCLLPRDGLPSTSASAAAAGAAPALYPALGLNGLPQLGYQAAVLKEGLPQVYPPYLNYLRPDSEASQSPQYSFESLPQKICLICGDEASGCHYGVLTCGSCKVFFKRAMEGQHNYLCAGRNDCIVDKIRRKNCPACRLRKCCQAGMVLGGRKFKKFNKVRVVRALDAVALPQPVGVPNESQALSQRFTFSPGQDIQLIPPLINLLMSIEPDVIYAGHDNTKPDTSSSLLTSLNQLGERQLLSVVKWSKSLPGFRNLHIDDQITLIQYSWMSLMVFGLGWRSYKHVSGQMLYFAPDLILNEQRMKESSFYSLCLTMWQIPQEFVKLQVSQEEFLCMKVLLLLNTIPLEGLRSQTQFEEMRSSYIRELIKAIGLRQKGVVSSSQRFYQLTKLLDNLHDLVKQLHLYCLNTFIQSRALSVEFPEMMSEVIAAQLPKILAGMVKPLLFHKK
Sequence of Retinoic acid receptor RXR-alpha (Homo sapiens) (P19793 whole entry, looked up): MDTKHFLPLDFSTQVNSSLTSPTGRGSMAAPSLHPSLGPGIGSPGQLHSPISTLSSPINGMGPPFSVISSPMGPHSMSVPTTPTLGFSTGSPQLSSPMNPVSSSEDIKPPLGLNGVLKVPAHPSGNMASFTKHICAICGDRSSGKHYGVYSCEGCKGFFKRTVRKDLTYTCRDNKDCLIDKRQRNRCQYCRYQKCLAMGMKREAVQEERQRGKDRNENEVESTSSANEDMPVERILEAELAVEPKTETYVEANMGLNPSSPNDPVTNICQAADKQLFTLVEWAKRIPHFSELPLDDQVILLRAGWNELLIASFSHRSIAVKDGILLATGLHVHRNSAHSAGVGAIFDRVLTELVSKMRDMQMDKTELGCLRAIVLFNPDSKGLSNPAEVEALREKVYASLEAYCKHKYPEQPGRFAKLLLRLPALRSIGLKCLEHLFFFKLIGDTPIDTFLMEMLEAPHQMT
Sequence of THRA (gene 7067) (P10827 whole entry, looked up, the tested form may be a part): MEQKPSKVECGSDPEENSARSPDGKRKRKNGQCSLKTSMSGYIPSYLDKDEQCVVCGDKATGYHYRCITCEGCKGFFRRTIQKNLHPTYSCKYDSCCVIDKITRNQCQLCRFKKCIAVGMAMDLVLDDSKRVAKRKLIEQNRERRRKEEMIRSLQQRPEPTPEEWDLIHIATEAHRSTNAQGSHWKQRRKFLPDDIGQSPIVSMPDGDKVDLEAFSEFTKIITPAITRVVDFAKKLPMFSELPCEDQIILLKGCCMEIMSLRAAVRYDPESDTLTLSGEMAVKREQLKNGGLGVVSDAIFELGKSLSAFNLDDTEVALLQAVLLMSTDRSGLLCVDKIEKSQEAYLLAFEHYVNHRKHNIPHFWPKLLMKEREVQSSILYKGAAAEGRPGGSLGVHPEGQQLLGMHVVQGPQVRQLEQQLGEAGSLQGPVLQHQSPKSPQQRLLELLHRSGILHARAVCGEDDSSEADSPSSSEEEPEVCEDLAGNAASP
T1 sequence (P63059 whole entry, looked up): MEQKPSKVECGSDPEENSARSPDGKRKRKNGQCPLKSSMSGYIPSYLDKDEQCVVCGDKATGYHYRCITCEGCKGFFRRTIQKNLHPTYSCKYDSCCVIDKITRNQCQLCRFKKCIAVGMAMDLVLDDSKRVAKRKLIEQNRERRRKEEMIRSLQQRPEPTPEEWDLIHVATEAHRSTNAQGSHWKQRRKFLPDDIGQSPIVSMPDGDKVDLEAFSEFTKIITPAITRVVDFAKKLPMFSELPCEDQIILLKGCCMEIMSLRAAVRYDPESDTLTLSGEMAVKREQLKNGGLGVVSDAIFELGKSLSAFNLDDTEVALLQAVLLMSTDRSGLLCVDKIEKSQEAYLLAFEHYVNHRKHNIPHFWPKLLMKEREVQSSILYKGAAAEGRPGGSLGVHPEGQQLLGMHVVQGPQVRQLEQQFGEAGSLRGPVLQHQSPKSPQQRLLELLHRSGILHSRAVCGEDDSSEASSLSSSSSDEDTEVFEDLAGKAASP
T1 sequence (P18113 whole entry, looked up): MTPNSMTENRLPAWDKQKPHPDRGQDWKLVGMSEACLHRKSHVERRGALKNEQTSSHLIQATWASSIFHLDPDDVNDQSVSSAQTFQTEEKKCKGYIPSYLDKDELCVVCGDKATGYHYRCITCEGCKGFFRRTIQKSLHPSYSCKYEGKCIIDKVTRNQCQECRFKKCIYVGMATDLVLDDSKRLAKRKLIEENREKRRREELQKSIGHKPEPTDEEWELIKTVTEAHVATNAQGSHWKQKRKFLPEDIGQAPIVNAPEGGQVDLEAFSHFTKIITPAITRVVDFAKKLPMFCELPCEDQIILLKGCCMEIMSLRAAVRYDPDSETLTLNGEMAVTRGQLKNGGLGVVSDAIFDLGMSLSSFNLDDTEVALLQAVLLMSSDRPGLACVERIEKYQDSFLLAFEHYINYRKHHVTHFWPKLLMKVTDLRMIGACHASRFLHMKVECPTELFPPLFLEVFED

Nc1nc(Cl)nc2c1ncn2[C@H]1C[C@H](O)[C@@H](CO)O1
inactive: [1] | THRB (gene 7068) [2] | [3] | THRB (gene 7068) [4] | [5] | [6] | [7] | [8] | [9] | [10] | [11] | [12] | [13] | [14]

CC(=O)[C@@]1(O)CC[C@H]2[C@@H]3CCC4=CC(=O)CC[C@]4(C)[C@H]3CC[C@@]21C
inactive: [15] | PGR (gene 5241)

Cc1occc(=O)c1O
inactive: [16] | THRA (gene 7067) | THRB (gene 7068) [17] | [18]

CC(=O)O[C@]1(C(C)=O)CC[C@H]2[C@@H]3C=C(Cl)C4=CC(=O)[C@@H]5C[C@@H]5[C@]4(C)[C@H]3CC[C@@]21C
inactive: [5] | [6] | [7] | [8] | [9] | [11] | [12] | [13] | [14]

CCN(CC)CCOc1ccc(C(=C(Cl)c2ccccc2)c2ccccc2)cc1
active: [5] 82.4 µM | [6] 65.3 µM | [7] 54.8 µM | [8] 70 µM | [9] 65.8 µM | [11] 50.3 µM | [12] 81.1 µM | [13] 83.4 µM | [14] 66.2 µM

CC(C)OC(=O)C(C)(C)Oc1ccc(C(=O)c2ccc(Cl)cc2)cc1
inactive: [5] | [6] | [7] | [8] | [9] | [11] | [12] | [13] | [14]

Cc1c(C)c2c(c(C)c1O)CCC(C)(COc1ccc(CC3SC(=O)NC3=O)cc1)O2 (centres undefined)
inactive: [5] | [6] | [7] | [8] | [9] | [11] | [12] | [13] | [14]

COC(=O)[C@H]1[C@H]2C[C@@H]3c4[nH]c5cc(OC)ccc5c4CCN3C[C@H]2C[C@@H](OC(=O)c2cc(OC)c(OC)c(OC)c2)[C@@H]1OC
inactive: [5] | [6] | [7] | [8] | [9] | [12] | [13]
active: [14] 46.2 µM
